Among all 320,000 compounds or so, about 22,000 (6.9%) were called active. Entries that show only a call come without a potency. About 27% were inconclusive and are not listed. This excerpt belongs to a sample that is enriched for actives. Values without a mark were called inactive. The call rests on the fitted dose curve; in most records, active means well fitted inhibition curve with a large enough effect; inconclusive means small, poorly fitted or top-dose-only effect, or another doubt; inactive means no such curve, though single readings can be large or run the other way.
assay: Primary qHTS for delayed death inhibitors of the malarial parasite plastid, 96 hour incubation; conditions: P. falciparum luciferase reporter growth; series mostly up to 28.7 µM
Outline: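 P. falciparum expressing integrated firefly luciferase, in erythrocytes at 2% hematocrit, 0.05% parasitemia, incubated with compounds 96 h at 37 C, 5% CO2. Growth inhibition read as loss of luminescence; two-generation exposure targets delayed-death apicoplast inhibitors.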
Potency means the concentration at half of the fitted maximal effect.

SMILES | Potency | activity change, negative = inhibition
COc1nnc(-c2ccc(C)c(S(=O)(=O)N(C)C)c2)c2ccccc12 | inactive | –
CN1CCN(c2ccccc2NC(=O)COc2ccc(C3CCCCC3)cc2)CC1 | inactive | –
CN(CC(=O)NCc1ccncc1)S(=O)(=O)c1ccc(Br)cc1 | inactive | –
CCCCCN(C(=O)CCC(=O)OCC(=O)NCc1ccc(OC)cc1)c1c(N)n(CCCC)c(=O)[nH]c1=O | inactive | –
COc1ccc(-c2nc3n(c(=O)c2C#N)CCS3)c(OC)c1 | inactive | –
O=C(c1ccccc1-c1ccccc1)N1CCOCC1 | inactive | –
COc1ccc(CNC(=O)COC(=O)c2ccc(C)c(S(=O)(=O)N3CCOCC3)c2)cc1OC | inactive | –
CSC1=N/C(=C\c2ccc3c(c2)OCO3)C(=O)S1 | inactive | –
Cc1ccc(C(=O)O/N=C(\N)c2ccccn2)cc1Cl | inactive | –
Cc1c(NC(=O)c2cc(-c3ccc(Br)cc3)on2)c(=O)n(-c2ccccc2)n1C | inactive | –
N#Cc1c(-c2ccccc2)c(-c2ccccc2)n[nH]c1=O | inactive | –
CN(C)S(=O)(=O)c1ccc(C(=O)NCCN=C2NS(=O)(=O)c3ccccc32)cc1 | inactive | –
O=C(Oc1ccc(Br)cc1)c1cccnc1 | inactive | –
Cc1cccc(NC(=O)Nc2ccc(OCc3ccccc3)cc2)n1 | inactive | –
COc1ccccc1C(=O)NC(CCSC)C(=O)N1CCN(C/C=C/c2ccccc2)CC1 (centres undefined) | 11.7 µM (active) | –
CN(CCc1ccccn1)C1CCCN(S(=O)(=O)c2ccccc2Cl)C1 (centres undefined) | inactive | –
O=C(CCC1CCCCC1)Nc1cc(C(F)(F)F)ccc1N1CCOCC1 | 13.1 µM (active) | –
O=C(c1cc(=O)c2ccccc2o1)N1CCN(c2ccccc2)CC1 | inactive | –
CC(C)(C)NC(=O)NCc1ccco1 | inactive | –
CC(=O)c1ccccc1OCc1ccc(C(=O)c2ccccc2)cc1 | inactive | –
CCOc1ncccc1C(=O)Nc1ccc(S(=O)(=O)Nc2nc(C)cc(C)n2)cc1 | inactive | –
Cc1c(Cl)cccc1NC(=O)CCC(=O)N/N=C/c1ccco1 | inactive | –
O=C(N/N=C/c1ccc2c(c1)OCO2)c1ccc(Cn2cc([N+](=O)[O-])cn2)o1 | inactive | –
O=C(NNc1c2ccccc2nc2ccccc12)c1cc2ccccc2cc1O | 3.7 µM (active) | –
CC(C)C(NS(=O)(=O)c1cccs1)C(=O)Nc1nc(C(C)(C)C)cs1 (centres undefined) | 13.1 µM (active) | –
Cc1ccc(NC(=O)COc2ccc(/C=C3/NC(=O)NC3=O)cc2)cc1 | inactive | –

SMILES | Potency | activity change, negative = inhibition
N#Cc1cccc(OC(=O)c2ccc3c(=O)n4c(nc3c2)CCC4)c1 | inactive | –
COc1ccc2c(C)c(CCC(=O)NC3CC3)c(=O)oc2c1C | 4.15 µM (active) | –
CCOc1cc(C2C(C(=O)OC(C)C)=C(C)NC3=C2C(=O)CCC3)cc([N+](=O)[O-])c1O (centres undefined) | inactive | –
Cc1noc(C)c1S(=O)(=O)N(CC(=O)NCc1ccc(Cl)cc1)c1ccc2c(c1)OCO2 | inactive | –
O=C(/C=C/c1ccc(Cl)c([N+](=O)[O-])c1)c1ccc(O)cc1 | 9.28 µM (active) | –
O=C(c1cccc(N2CCCC2=O)c1)N1CCOCC1 | 6.57 µM (active) | –
COc1cccc(CC2(CO)CCCN(CC3=Cc4cc(OC)ccc4OC3)C2)c1 (centres undefined) | inactive | –
O=C(c1cccs1)N1CCN(C(=O)N2CCOCC2)CC1 | inactive | –
CSc1ncc(Cl)c(C(=O)Nc2cc(C)ccc2C)n1 | inactive | –
CCCCCC1CC(COc2ccccc2)OC1=O (centres undefined) | inactive | –
CC(C)[C@H](NC(=O)N1CC(=O)Nc2ccccc21)C(=O)N[C@@H](Cc1c[nH]c2ccccc12)C(=O)O | inactive | –
COC(=O)[C@H](Cc1ccccc1)NC(=O)Nc1ccc(OC)cc1 | inactive | –
CCOc1ccccc1NC(=O)CCc1nnc2ccc(NCc3ccco3)nn12 | 8.28 µM (active) | –
CCOC(=O)COc1ccc(Cl)cc1C1NC(=O)NC(C)=C1C(C)=O (centres undefined) | inactive | –
Cc1ccc(OCC(=O)Nc2ccccc2C(=O)NC2CC2)cc1C | inactive | –
Cc1cccc(Cn2c(N3CCN(c4ccccc4)CC3)nc3c2c(=O)n(C)c(=O)n3C)c1 | inactive | –
C=CCn1c(SCc2ccc(Cl)c(Cl)c2)nnc1C(CO)NC(=O)c1ccc(OC)cc1 (centres undefined) | inactive | –
CCCc1cc(C(=O)Nc2ccc(Cl)cn2)cs1 | inactive | –
O=C(CN1CCc2cc3c(cc2C1)OCCCO3)Nc1ccccc1 | inactive | –
CCOC(=O)c1c(NC(=O)CSc2nccc(=O)[nH]2)sc(C)c1C | inactive | –
Cc1cccc2sc(N(CCCN(C)C)C(=O)CCS(=O)(=O)c3ccccc3)nc12 | inactive | –
S=C(NCC1COc2ccccc2O1)Nc1ccc(Br)cc1 (centres undefined) | inactive | –
CN(C)c1ccc(N/C=C/C(=O)C(F)(F)F)cc1 | 6.57 µM (active) | –
COc1cc(/C=C/C(=O)O)cc(S(=O)(=O)Nc2ccccc2C(=O)NCCc2ccccc2)c1OC | inactive | –
CCOC(=O)Cc1csc(NC(=O)Nc2ccccc2)n1 | inactive | –
CCCNC(=O)c1ccc(N2CCC3(CC2)CC(c2cccc(Br)c2)=NO3)c(NC(=O)c2ccco2)c1 | 0.37 µM (active) | –

SMILES | Potency | activity change, negative = inhibition
CC(C)N(Cc1nnc(-c2ccc(Cl)cc2)o1)C(=O)C1=COCCO1 | inactive | –
CC(C)Sc1ncnc2c1cnn2-c1ccccc1 | inactive | –
CC(C)(CNC(=O)CNC(=O)C1CCCCC1)N1CCOCC1 | inactive | –
C#CC(C)(C)NC(=O)c1cnc(-c2ccccc2)nc1-c1ccccc1 | inactive | –
Cc1cccn2c(=O)c3cc(C(=O)NCC4CCCO4)c(=N)n(Cc4ccc(F)cc4)c3nc12 (centres undefined) | 9.28 µM (active) | –
COc1ccc(OC)c(C(C)NC(=S)Nc2ccc(S(=O)(=O)Nc3ncccn3)cc2)c1 (centres undefined) | inactive | –
O=C1COc2ccc(NC(=O)N3CCN(c4ccc(F)cc4)CC3)cc2N1 | inactive | –
CCCCNC(=O)c1onc(CSc2cccc(OC)c2)c1C(=O)O | inactive | –
CC1CCN(C(=O)Cn2nnnc2CN2CCOCC2)CC1 | inactive | –
C=CCn1c(CCc2ccc(OC(C)C)cc2)n[nH]c1=S | inactive | –
CCOC(=O)CSc1nc2c(c(=O)n(Cc3ccccc3Cl)c(=O)n2C)n1C | inactive | –
COc1cc(CN2CCC(n3nccc3NC(=O)CCCc3ccccc3)CC2)ccc1O | inactive | –
O=C(c1ccc(Cl)c(S(=O)(=O)N2CCCCC2)c1)N1CCCCCC1 | inactive | –
COc1ccc(CNc2cc(C)cc(C)c2)cc1OC | inactive | –
CCCC(=O)Nc1ncnc2c1ncn2[C@@H]1O[C@@H]2OP(=O)(O)OC[C@H]2[C@H]1OC(=O)CCC | inactive | –
COc1ccc(OCC(=O)Nc2ccc(N3CCC(C)CC3)cc2)cc1 | inactive | –
COc1cccc(NC(=O)c2cc(S(=O)(=O)N3CCc4ccccc43)cn2C)c1 | inactive | –
CC1(C)SC2c3ccccc3C(=O)N2[C@@H]1C(=O)NCc1ccco1 (some centres undefined) | 5.22 µM (active) | –
CC(C)(C)c1ccc(Oc2ccc(N)cc2)cc1 | inactive | –
c1ccc(COc2nsnc2N2CCOCC2)cc1 | inactive | –
O=C(C1CCCO1)N1CCN(S(=O)(=O)c2ccc(Br)cc2)CC1 (centres undefined) | inactive | –
COc1ccc(NC(=O)C2CCCN(S(=O)(=O)c3cccc4cccnc34)C2)cc1OC (centres undefined) | 10.4 µM (active) | –
CCOC(=O)C(C)Sc1nc2ccccc2c(=O)n1CC1CCCCC1 (centres undefined) | 11.7 µM (active) | –
CC(C)C[C@@H](CO)N1CCN(Cc2ccc(O)cc2)CCC1=O | inactive | –
O=C(N/N=C/c1coc2ccccc2c1=O)c1cc2ccccc2o1 | inactive | –
COc1ccc(N2CCN(C(=O)CNS(=O)(=O)c3ccc(C)c(C)c3)CC2)cc1 | – | -44% [at 5.75 µM]

SMILES | Potency | activity change, negative = inhibition
COc1ccc(Cc2nnc(SCC(=O)Nc3ccc(C)c(C)c3)o2)cc1OC | inactive | –
CC(=O)C1=C(O)C(=O)N(c2ccc(Br)cc2)C1c1ccc([N+](=O)[O-])cc1 (centres undefined) | inactive | –
COc1cc(NC(=O)C2=CC(c3ccc(C)cc3)=NS(=O)(=O)N2C)cc(OC)c1OC | inactive | –
CC(C)COc1ccc(C(=O)OCC(=O)NCCC2=CCCCC2)cc1 | inactive | –
CCCNC(=O)NCc1ccc(N2CCCC2=O)cc1 | inactive | –
COC(=O)C(C)n1cnc2c(nnn2-c2cccc(Cl)c2)c1=O (centres undefined) | inactive | –
CN(c1ccccc1)S(=O)(=O)c1cccc(NC(=O)Cc2c(F)cccc2Cl)c1 | 14.7 µM (active) | –
CN=c1scc(-c2cc(OC)ccc2OC)n1/N=C/c1c(C)[nH]c2ccccc12 | 6.57 µM (active) | –
Nc1nnn(CC(=O)N/N=C/c2ccccc2)n1 | inactive | –
O=C(O)c1ccc(S(=O)(=O)N2CCOCC2)o1 | inactive | –
Nc1c(N(CCO)C(=O)C2CCCCC2)c(=O)[nH]c(=O)n1Cc1ccccc1 | inactive | –
Cc1occc1C(=O)N1CCCc2ccccc21 | 10.4 µM (active) | –
Cc1cccc(N2CCN(C(C)C(=O)N3CCc4ccccc43)CC2)c1C (centres undefined) | inactive | –
c1nnc2c3c4c(sc3ncn12)CCC4 | inactive | –
O=C1CCN(CCc2ccccc2)CCN1CCOc1ccccc1 | inactive | –
Oc1ccc(C2Nc3cccc4cccc(c34)N2)cc1 | 10.4 µM (active) | –
CC(=O)NCC(=O)N1CCC(n2nccc2NC(=O)CCCc2ccccc2)CC1 | inactive | –
CN(C)CCCN=Cc1c(O)n(Cc2ccco2)c(=O)[nH]c1=O | inactive | –
O=C(Nc1cc(S(=O)(=O)N2CCOCC2)ccc1OCC(F)(F)F)c1ccc(N2CCCC2=O)cc1 | inactive | –
CC1C(=O)Nc2ccccc2N1C(=O)c1c(F)cccc1F (centres undefined) | inactive | –
C=CCn1c(=O)c(C(=O)Nc2ncccc2O)c(O)c2ccccc21 | inactive | –
O=C(/C=C/c1ccc(F)cc1)NC(=S)NNC(=O)c1cccnc1 | inactive | –
Cc1ccc(-c2csc(NNC(=O)c3ccccc3)n2)cc1 | 3.7 µM (active) | –
CCOC(=O)c1c(NC(=O)NC(C)(C)C)sc2c1CCN(C)C2 | 4.15 µM (active) | –
CC1CC(C)(C)CC2(C1)NC(=O)N(CC(=O)Nc1nccs1)C2=O (centres undefined) | inactive | –
CC(C)(O)C#Cc1ccc(CN2CCC(CO)(CCc3ccccc3)CC2)cc1 | inactive | –
